# Rows were chosen to be rich in hits. Some 0.52% of all compounds tested hit in one or more screens of this group.
# S aureus helic: blocks Staphylococcus aureus DNA helicase. purified S. aureus helicase, fluorescence unwinding assay. inhibition, % (no concentration beside the values). hit rate 0.05% among 120,000. AID 485395; in the data active = inhibition above about 25%, passing the limit was not always enough
# Sa growth 42C: S. aureus growth inhibition | relative growth, % (concentration not given with the values) | hit rate 0.53% among 170,000 | S. aureus RN4220 growth, OD600, 20 h, 42 °C; hits give low values | AID 720641;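 active = relative growth at most 50% at the other temperature and 20+ points below 30 °C, or under 10% at both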
# Hits are given with their value; 0 = inactive; - = no result shown.
SMILES,S aureus helic,Sa growth 42C
c1ccc(-c2csc3ncnc(NCCCn4ccnc4)c23)cc1,-,0
c1ccc(-c2c(-c3ccccc3)n(Cc3ccco3)c3ncnc(NCCCn4ccnc4)c23)cc1,0,0.1
COc1ccc(Br)cc1S(=O)(=O)n1ccnc1,0,-
CN(Cc1ccccc1)C(=O)c1cccc(F)c1,0,0
S=C(NCCSc1ccc(Cl)cc1)Nc1cccc(Cl)c1,0,0
COC(=O)c1ccc2[nH]c3c(c2c1)CCCC3,0,0
N#CCN(CC#N)C(=O)c1cccs1,-,0
CN(C)c1c[nH]c(=O)[nH]c1=O,0,0
Cc1nnc(NC(=O)CSc2ncccn2)s1,0,0
CCOC(=O)Cc1csc(NC(=O)CSc2nc(N)c3c4c(sc3n2)CCCC4)n1,0,0
Cc1ccc(CN(C)Cc2cc(=O)oc3cc4c(cc23)CCC4)o1,0,0
N#C/C(=C(/O)COc1ccccc1)c1nc2ccccc2s1,0,0
Cc1cc(C(=O)N/N=C/c2c(C)nc3sccn23)c(C)o1,0,0
CC(C)(O/N=C(\C(=O)N[C@@H]1C(=O)N2C(C(=O)[O-])=C(C[n+]3ccccc3)CSC12)c1csc(N)n1)C(=O)O (some centres undefined),-,0
CC1C(=O)CC(c2ccccc2)OC1c1ccccc1 (centres undefined),0,0
Cc1ccc(/C=C2\CCCC3=C2Nc2nnnn2C3c2ccc(C)cc2)cc1 (centres undefined),0,0.7
CC(N)c1nc(-c2cccnc2)no1 (centres undefined),0,0
Cc1ccc(CN(C)c2nc(-c3cccnc3)nc3sc4c(c23)CCCC4)o1,0,2.1
CCOc1ccc2ccccc2c1C=C1C(=O)N(C)C(=S)N(C)C1=O,0,0
CC1Cc2ccccc2N1C(=O)Nc1c[nH]c2ccccc12 (centres undefined),0,0
Cc1ccc(Nc2c(-c3ccc(O)cc3)nc3cccc(C)n23)cc1,-,0
O=C(/C=C/c1ccc(OC(F)F)cc1)NCc1ccccn1,0,0
O=c1sc2ccccc2n1Cc1nnc(-c2ccccc2)o1,0,0
CC(=O)N1CCN(C(=O)Nc2c[nH]c3ccccc23)CC1,0,6.1
Cc1cc(C(=O)Nc2ccc(Cl)cc2)c2c(C)nn(-c3ccccc3)c2n1,-,0
SMILES,S aureus helic,Sa growth 42C
CC[C@H]1OC(=O)[C@H](C)[C@@H](O[C@H]2C[C@@](C)(OC)[C@@H](O)[C@H](C)O2)[C@H](C)[C@@H](O[C@@H]2O[C@H](C)C[C@H](N(C)C)[C@H]2O)[C@](C)(O)C[C@@H](C)C(=O)[C@H](C)[C@@H](O)[C@]1(C)O,-,-0.9
O=C(COC(=O)C1CCCCC1)Nc1ncc(C(F)(F)F)cc1Cl,0,0
NC(=O)/C=C/C(=O)Nc1ccccc1Cl,-,0
COC(=O)C(C(=O)N1CCN(Cc2ccccc2)CC1)C1CCCC1 (centres undefined),0,0
O=c1ccc(-c2ccc(Cl)cc2)n[nH]1,0,0
O=C(Nc1n[nH]c(C(F)(F)F)n1)c1ccco1,0,0
CC(=O)OCC1=C(C(=O)O)N2C(=O)[C@@H](NC(=O)CSc3ccncc3)[C@H]2SC1,-,-0.3
COc1cccc(CNc2ccc3c(c2)ncn3C2CCCCC2)c1,0,0.1
O=C(O)c1nccnc1C(=O)N1CCN(C(c2ccccc2)c2ccccc2)CC1,0,0
COC(=O)c1ccccc1Cc1nc(=O)c2ccccc2n1C,0,-
Oc1c(Cl)cc(Cl)cc1C(O)(C(F)(F)F)C(F)(F)F,0,7.3
CCc1oc2ccccc2c1C(=O)CCN1CCCCC1,0,41
CCSC1=C(C#N)C2(CCCCC2)C(C#N)=C(N)N1,0,0
OC1N(CN2CCN(c3ccccc3F)CC2)c2ccccc2C12OCCCO2 (centres undefined),0,0
O=C(CCN1CCCCC1)c1ccccc1,0,0
CC(C)(C)c1ccc(C(=O)Nc2ccc(S(N)(=O)=O)cc2)cc1,0,2.7
COCC(=O)N(C)c1nnc(-c2ccc(OC)cc2)s1,0,0
Cc1cccc(OC(=O)c2cc(-c3ccc(C)c(C)c3)on2)c1,-,0.8
c1cc2c(cc1C1CCCCC1)c1c3n2CCN=C3CCC1,0,-2.0
CS(=O)(=O)c1ncc(Cl)c(C(=O)Nc2cccc(Cl)c2)n1,0,0.2
COC(=O)c1ccc(COc2coc(CN3CCc4ccccc4C3)cc2=O)cc1,0,0
O=c1[nH]c(=S)[nH]c2c1cnn2-c1ccc(F)cc1,0,0
N=C1/C(=C2\Nc3ccccc3S2)CC(=O)N1CCc1ccccc1,0,1.4
CC1CCCCN1C(=O)Nc1c[nH]c2ccccc12 (centres undefined),0,2.7
Cc1ccc(C)n1-c1ccc(SCC(=O)O)cc1,42,0
SMILES,S aureus helic,Sa growth 42C
CO[C@H]1C[C@H](O[C@H]2[C@H](C)[C@@H](OC3O[C@H](C)C[C@H](N(C)C)[C@H]3O)[C@@H](C)C[C@]3(CO3)C(=O)[C@H](C)[C@@H](O)[C@@H](C)[C@@H](C)OC(=O)[C@@H]2C)O[C@@H](C)[C@@H]1O (some centres undefined),-,-0.6
O=C(c1cnc2c3ccccc3nn2c1)c1ccccc1O,0,0
CSc1ccc(/C=N/n2nnnc2Nc2ccccc2)cc1,0,0
COc1ccccc1C(=O)Nc1sc2c(c1C(N)=O)CCC2,0,0
CCOC(=O)c1ccccc1NC(=O)C12CC3CC(CC(C3)C1)C2,0,0
O=c1[nH]c(=O)n(C2C[C@@H](O)[C@@H](CO)O2)cc1F (some centres undefined),-,-0.7
CCN1C(C(=O)c2ccccc2)=C(OC(=O)c2ccc(Cl)cc2)c2ccccc2S1(=O)=O,-,0
Cc1occc1C(=O)Nc1cc(C(C)(C)C)on1,0,0
CO[C@H]1/C=C/O[C@@]2(C)Oc3c(C)c(O)c4c(O)c(c5c(nc6cc(C)ccn65)c4c3C2=O)NC(=O)/C(C)=C\C=C\[C@H](C)[C@H](O)[C@@H](C)C(O)[C@@H](C)[C@H](OC(C)=O)[C@@H]1C (some centres undefined),-,-0.8
Cc1nc(-c2cccs2)cs1,0,0
CCS(=O)(=O)c1ncc(Cl)c(C(=O)N(Cc2ccccc2)c2ccc(OC)cc2)n1,-,5.0
